High-throughput results as filed in PubChem BioAssay.
Rows were chosen to be rich in hits. Some 12% of all compounds tested hit in one or more screens of this group.
Sm TGR block = inhibitors of Schistosoma mansoni thioredoxin glutathione reductase; Q962Y6; purified TGR, DTNB reduction, TNB absorbance 405 nm; Potency, µM (highest dose often 114 µM), without a hit: at the highest dose activity change, negative = inhibition, most hits filed as inhibitors; 360,000 tested, 3% active; AID 485364; further: on the % scale 0 is the no-effect control and ±100 the full control effect; nearly all actives have a fitted effect of over 60% in size
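Kinetic colorimetric format: TGR-catalysed, NADPH-driven DTNB reduction monitored via TNB absorbance. Enzyme dispensed at 20 nM; compound exposure 15 min at room temperature before reaction start.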
Pf growth 48h = P. falciparum growth inhibition at 48 hours (one generation) | P. falciparum luciferase growth in erythrocytes, 48 h | Potency, µM (titrated, usually from 28.7 µM), for the others: at the top dose activity change, negative = inhibition, most hits filed as inhibitors | 310,000 tested, 5.9% active; further: on the % scale 0 is the no-effect control and ±100 the full control effect
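Erythrocytes infected with P. falciparum carrying an integrated firefly luciferase reporter (2% hematocrit, 0.1% parasitemia final) were exposed to compounds in RPMI 1640 with 0.5% Albumax at 37 C, 5% CO2. Growth inhibition was scored as reduced luminescence.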
Pf growth 96h = P. falciparum growth inhibition at 96 hours; P. falciparum luciferase reporter growth, 96 h; Potency, µM (top dose mostly 28.7 µM), without a hit: top-dose activity change, negative = inhibition, hits mostly inhibitors; 320,000 tested, 6.9% active; further: on the % scale 0 is the no-effect control and ±100 the full control effect
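Two parasite generations (96 h, 37 C, 5% CO2) of compound exposure in infected erythrocytes (0.05% parasitemia, 2% hematocrit). Luciferase-reporter P. falciparum; decreased luminescence indicates inhibited growth, aimed at apicoplast-acting delayed death.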
SARS PLP yeast = SARS-CoV PLP inhibition in yeast; S. cerevisiae expressing SARS-CoV PLpro, growth rescue; Potency, µM (series often up to 32.9 µM), inactives show at the highest dose activity, positive = growth rescue, actives largely listed as activators; 330,000 tested, 0.19% active; AID 485353; calls by dose curve; further: 0% is about no effect; nearly all actives have a fitted effect of over 55% in size
Numbers without * were called inactive; ? = inconclusive; . = no result shown; [ ] = remark or other dose. Unless noted, the call rests on the fitted dose curve; in most records, active means well fitted curve in the direction sought with a large enough effect; inconclusive means small, poorly fitted or top-dose-only effect, or another doubt; inactive means no such curve, though single readings can be large; an effect the other way counts as inactive or inconclusive. Potency means the concentration at half of the fitted maximal effect.

SMILES	Sm TGR block	Pf growth 48h	Pf growth 96h	SARS PLP yeast
CCc1ccc(N2CC(C)Cn3c2nc2c3c(=O)[nH]c(=O)n2C)cc1 (centres undefined)	-10%	7.4µM*	2.9µM*	1%
Cc1ccc(NC(=O)CN(C)C(=O)COC(=O)c2nc3nccc(C)n3n2)cc1	-8%	-10%	-8%	4%
O=C(CC(Nc1cccc(Cl)c1Cl)C(=O)OCC(=O)c1cccs1)c1ccccc1 (centres undefined)	-34%	17%	?	13%
COc1cc2ncnc(N[C@H](C)c3ccccc3)c2cc1OC	10%	?	13µM*	1%
Clc1ccc(CNCC2CCCO2)cc1 (centres undefined)	21%	52%	18%	-2%
CCc1ccc(NC(=O)CSc2nc(=O)n3cc(C)ccc3n2)cc1	2%	21%	2%	-1%
COCC(=O)N1CCC(Oc2ccc(C(=O)NCc3cnc(C)cn3)cc2)CC1	38%	44%	?	-3%
O=C(C1=C[C@H](c2csc3ccccc23)C[C@H](OCCCCO)O1)N1CCN(Cc2ccccc2)CC1	18µM*	3.7µM*	2.3µM*	-2%
O=C1c2cccc3c(N4CCCCC4)ccc(c23)C(=O)N1c1ccccn1	4%	16%	55%	4%
O=c1c(Cc2ccc(Cl)cc2)c(O)ccn1Cc1cccc(Cl)c1	-2%	?	-22%	1%
O=C(N/N=C/c1ccc([N+](=O)[O-])o1)c1cn2ccc3ccccc3c2n1	-5%	1.3µM*	?	1%
COc1ccc(/C=C2/SC(=O)N(CCC(=O)Nc3ccc(C)cc3)C2=O)cc1OC	5%	9%	20%	5%
COc1ccc(C(=O)NNC(=O)CSc2nnc(COc3ccc4ccccc4c3)n2C)cc1	7%	4%	2.3µM*	2%
COC(=O)c1cn(NC(=O)C2COc3ccccc3O2)c(=O)c2ccccc12 (centres undefined)	6%	-3%	10%	0%
Cc1cccc(NC2CCCCC2NS(=O)(=O)c2ccccc2)c1 (centres undefined)	-15%	?	?	7%
CCOC(=O)c1ccc(NC(=O)c2nc[nH]c2C(=O)N[C@@H](CC(C)C)C(=O)OCc2ccccc2)cc1	17%	?	-1%	2%
C=C(C)Cc1c(C)c(C#N)c2nc3ccccc3n2c1N1CCCCC1	-9%	.	?	5%
COc1ccc(C(=O)c2ccc(OC)cc2O)c(O)c1	-1%	?	32%[5.75 µM]	6%
CCN(CC)CCN1C(=O)C(=O)/C(=C(/O)c2cccc(OC)c2)C1c1ccccn1 (centres undefined)	-36%	?	12µM*	11%
O=S(=O)(c1ccc(NC(=S)NCCC(c2ccccc2)c2ccccc2)cc1)N1CCOCC1	-2%	?	8.3µM*	13%
COC(=O)C1(C)Nc2ccccc2C(=O)N1c1ccccc1OC (centres undefined)	-4%	12%	30%	-4%
CCCOc1ccc(-c2nnn(CC(=O)N3CCC(C)CC3)n2)cc1	-4%	.	-5%	-15%
CN(C)c1ccc(CNCCC(Cc2ccccc2)c2ccco2)cc1 (centres undefined)	-22%	?	9.3µM*	-5%
CCCCN1CC(=O)N2[C@H]3c4ccccc4OC[C@@H]3[C@H](C(=O)OCC)[C@]2(C)C1=O	.	.	.	2%
COc1ccc(-c2nc(CSCC(=O)NCC3CCCO3)c(C)o2)cc1OC (centres undefined)	-21%	58%	15µM*	-1%
SMILES	Sm TGR block	Pf growth 48h	Pf growth 96h	SARS PLP yeast
CCOC(=O)CN(C(=O)CSc1nnc2c(n1)[nH]c1ccc(F)cc12)c1ccccc1	-1%	13µM*	3%	7%
COc1ccc2nc(N(Cc3ccccc3)C(=O)CCNC(C)=O)sc2c1	-17%	60%	-2%	-5%
O=C(CNc1cc(S(=O)(=O)N2CCOCC2)ccc1N1CCCC1)N1CCc2ccccc21	1%	13µM*	?	-1%
CCCCN(C)C(=O)C1CCC(CNS(=O)(=O)c2ccc3c(c2)CC(C)N3C(C)=O)CC1 (centres undefined)	0%	?	?	1%
CC1CCCN(CC(O)COc2ccc(S(=O)(=O)N3CCCC3)cc2[N+](=O)[O-])C1 (centres undefined)	-20%	?	?	7%
CN(c1nc2c(c(=O)n(C)c(=O)n2C)n1CC(=O)c1ccccc1)C1CCCCC1	1%	?	10µM*	4%
Cc1c(C)c2c(c(C)c1O)CCC(C)(COc1ccc(CC3SC(=O)NC3=O)cc1)O2 (centres undefined)	.	?	6µM*	.
O=C(NC(=S)Nc1ccc(Br)c(Cl)c1)C1CC1	0%	-1%	?	?
COC(=O)CCCCCN1C(=O)NC(c2ccccc2)C(C(=O)OCc2ccccc2)=C1C (centres undefined)	-3%	-27%	?	-7%
CN1CCN(C2=C(NS(=O)(=O)c3cccs3)C(=O)c3ccccc3C2=O)CC1	-33%	?	?	0%
COc1cc2c(cc1OC)C(COc1ccccc1OC)N(C(=O)C(C)(C)C)CC2 (centres undefined)	-12%	12µM*	-2%	2%
CCOCCn1c(=NC(=O)c2ccc(S(=O)(=O)N3CCOCC3)cc2)sc2cc(S(N)(=O)=O)ccc21	-15%	15µM*	6.6µM*	-4%
CCC(C(=O)NCc1ccco1)N(C(=O)CNS(=O)(=O)c1ccc(C)cc1)c1ccccc1OC (centres undefined)	0%	4.1µM*	21%	1%
Cc1ccc(CCN2CC(C(=O)NCCCN3CCCCC3)CC2=O)cc1 (centres undefined)	-22%	0%	7.4µM*	1%
O=C(/C=C/c1cccc([N+](=O)[O-])c1)NCCSCc1ccc(Cl)cc1Cl	5%	2%	-18%	-10%
N#CCCn1nc(-c2ccccc2)cc1Nc1ccccc1NC(=O)C(F)(F)F	-7%	-15%	?	?
O=C(Cc1ccccc1)NCC(=O)N/N=C/c1cccs1	4%	111%	15%	-5%
CN1C(=S)SC(/[N+]([O-])=C\c2ccccc2)C1(C)C (centres undefined)	0%	-16%	23%	-2%
CCN(CC)S(=O)(=O)c1ccc(N2CCCC2)c(NC(=O)c2ccc(OC)cc2OC)c1	?	13µM*	?	-2%
CCOc1ccc(N2C(=O)/C(=C/c3ccccc3OCC(=O)OC)N(CC(=O)OC)C2=S)cc1	.	?	?	-1%
CC(=O)N(/N=C/c1ccc([N+](=O)[O-])o1)c1nc2ccccc2c(=O)n1-c1ccccc1	40µM*	-7%	-7%	0%
Cc1cc2n(n1)SC(Nc1ccc(F)c(Cl)c1)N2 (centres undefined)	8.9µM*	34%	9%	-49%
CCOc1ccc(-c2c(C(=O)N/N=C/c3cccc(Br)c3)nnn2-c2nonc2N)cc1	2%	?	2.9µM*	-3%
CCCc1cc(=O)oc2cc(C)cc(OC(C)C(=O)NCc3ccncc3)c12 (centres undefined)	2%	3.3µM*	2.9µM*	3%
CCN(CC)S(=O)(=O)c1ccc2c(c1)nc(CCC(=O)Nc1ccc3c(c1)OCO3)n2C	2%	?	9.3µM*	0%
